Pf growth 48h: inhibits P. falciparum growth in the first generation, 48 h. P. falciparum luciferase growth in erythrocytes, 48 h. Potency, µM (series often up to 28.7 µM), for the others: top-dose activity change, negative = inhibition, hits mostly inhibitors. 310,000 compounds, 5.9% hits. AID 504832; also: potency is read from the fitted curve at half-maximal effect; % is scaled to controls: 0 for no effect and ±100 for the full control effect
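Luminescence readout; reporter = integrated firefly luciferase in P. falciparum. RBC culture at 2% hematocrit, 0.1% parasitemia final, 37 C/5% CO2; decreased signal taken as growth inhibition.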
Pf growth 96h: inhibits malaria parasite growth, 96 h | P. falciparum luciferase reporter growth, 96 h | Potency, µM (doses to about 28.7 µM), inactives show at the top dose activity change, negative = inhibition, usual class: inhibitors | 320,000 compounds, 6.9% hits | AID 504834; also: potency is read from the fitted curve at half-maximal effect; % is scaled to controls: 0 for no effect and ±100 for the full control effect
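Plates of compound plus infected erythrocytes (2% hematocrit, 0.05% parasitemia final) incubate 96 hours, 37 C, 5% CO2. Detection reagent added; reduced luminescence from the parasites' luciferase reporter flags inhibition.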
CHX counter: counter-screen hit for Shiga toxin inhibitors, cycloheximide; cell reporter, cycloheximide protein synthesis inhibition counterscreen; max response, %; 300,000 compounds, 12% hits; in the data active = max response mostly above about 13%, no sharp cut-off; inactive = mostly below about 14%; also: read at 38.3 µM for the half of the compounds with a filed dose; 0% is about no effect
MARV entry inh: inhibitors of Marburg virus binding or cell entry; Marburg virus pseudotyped entry inhibition, cell reporter; Potency, µM (doses to about 37.8 µM), for inactives: at the highest dose activity change, negative = inhibition, most hits filed as inhibitors; 300,000 compounds, 1.8% hits; AID 540276; calls by dose curve; tested in HEK293 cells; also: potency is read from the fitted curve at half-maximal effect; % is scaled to controls: 0 for no effect and ±100 for the full control effect
LASV entry inh: Lassa virus entry inhibition | Lassa virus pseudotype entry inhibition, cell reporter | Potency, µM (series often up to 37.9 µM), for the others: top-dose activity change, negative = inhibition, usual class: inhibitors | 300,000 compounds, 1.2% hits | AID 540256; calls by dose curve; tested in HEK293 cells; also: potency is read from the fitted curve at half-maximal effect; % is scaled to controls: 0 for no effect and ±100 for the full control effect; nearly all actives have a fitted effect of over 50% in size
Shiga inhibitor: Shiga toxin inhibition. inhibition, % at 38.7 µM. Vero cells, Shiga toxin protein synthesis inhibition reporter. 290,000 compounds, 9.2% hits. AID 2315; in the data active = inhibition mostly above about 28%, no sharp cut-off; inactive = mostly below about 43%; also: 0% is about no effect
* = called active by the depositor; i = inactive; ? = inconclusive; . = no result given; [ ] = dose if it differs, or a comment. Shown are actives, neighbours in structure and some others; about 19% of the full set was active somewhere. Unless noted, calls follow the shape of the dose curve; as a rule, active = well fitted inhibition curve with a large enough effect; inconclusive = small, poorly fitted or top-dose-only effect, or another doubt; inactive = no such curve, though single readings can be large or run the other way.

SMILES	Pf growth 48h	Pf growth 96h	CHX counter	MARV entry inh	LASV entry inh	Shiga inhibitor
Nc1c(C(=O)Nc2ccccc2F)sc2nc3c(cc12)CCCCCC3	.	.	.	?	-19%[46.1 µM]	.
O=C(c1cccc(Br)c1)c1coc2ccc(O)cc12	213%	296%	.	.	.	.
O=C(N/N=C/C(Cl)=C/c1ccc([N+](=O)[O-])cc1)C(=O)Nc1ccc(C(=O)O)cc1	12µM*	?	1	.	.	-2
C/C(N)=C(/C#N)C(=O)COC(=O)CCCNC(=O)c1ccc(Cl)cc1	-1%	?	4	.	.	-2
Cc1ccc2cc(NC(=O)c3cccc(F)c3)ccc2n1	190%	259%	39*	.	.	75*
O=[N+]([O-])c1ccccc1-c1nc(-c2ccc(Br)o2)no1	122%	?	30*	?	?	88*
CCOc1ccc(NC(=O)NNC(=O)COc2ccc3ccccc3c2)cc1	-1%	2.6µM*	-3	.	.	-11
O=C1/C(=C/c2ccccc2)N=C(N2CCOCC2)N1c1cccc(Cl)c1	?	?	-4	-9%	10%	-1
CCCOC(=O)c1ccc(NC(=O)c2ccc(Br)o2)cc1	?	?	56*	?	-8%	52*
COc1cccc(C2CCCN2Cc2nc(-c3sccc3C)oc2C)c1 (stereo not given)	?	-11%	1	?	?	-3
Cc1occc1C(=O)Nc1sc2c(c1C(N)=O)CCC(C(C)(C)C)C2 (stereo not given)	.	-11%	-1	?	-1%	-4
COc1ccc(N2CCN(CC(O)COC(c3ccc(F)cc3)c3ccc(F)cc3)CC2)cc1 (stereo not given)	9.3µM*	15µM*	-3	.	.	-3
O=C(/C=C/c1cccc(F)c1)Nc1nccs1	191%	i	47*	0%[46.1 µM]	-4%	117*
CCOC(=O)C1(CCc2ccccc2)CCN(Cc2cccc3cnccc23)CC1	?	7.4µM*	-1	?	?	-3
CC(C)(C)C(=O)Nc1ccccc1N1CCN(C(=O)c2ccc(Cl)cc2)CC1	10µM*	?	1	?	-19%	-2
CN1CCN(C(=O)c2cnn3c(C(F)F)cc(C4CC4)nc23)CC1	-6%	.	1	7%	?	-9
O=C(NCc1cccc(F)c1)C1CCC(=O)N(CCc2cccc(F)c2)C1 (stereo not given)	-17%	31%	20*	.	.	13
N#C/C(=N\Nc1ccccc1F)C(=N)N1CCCCC1	455%	427%	51*	?	15%	114*
COc1ccc(-c2nc3sc(CCNC(=O)C(=O)Nc4ccc(C)c(F)c4)c(C)n3n2)cc1	.	.	.	.	-16%[46.1 µM]	.
C/C(=N/OCc1ccc(Br)cc1)c1ccccn1	i	441%	26*	?	?	60*
Cc1nnc(NC(=O)Nc2cccc(Cl)c2)s1	?	-23%	51*	26%	-1%	80*
O=C(O)CNc1ncccc1[N+](=O)[O-]	7%	18%	-2	?	16%	-8
O=C(CSc1nc2ccccc2n1CC(=O)N1CCCC1)Nc1nccs1	-2%	2.6µM*	-2	3%	3%	17
CC(C(=O)NC(=O)NC1CCCCC1)N1CCN(c2ccc(O)cc2)CC1 (stereo not given)	?	17µM*	.	21%	3%	.
CC(=O)c1ccc(C(=O)N(Cc2cccnc2)c2nc3c(C)c(C)ccc3s2)cc1	.	.	.	.	13µM*	.
SMILES	Pf growth 48h	Pf growth 96h	CHX counter	MARV entry inh	LASV entry inh	Shiga inhibitor
Cc1c(Cl)cccc1N=c1c([N+](=O)[O-])nn(-c2ccccc2)n1O	.	?	-4	-1%	13%	-10
O=c1[nH]c2cccnc2c2ccsc12	3%	17%	3	-23%[14.2 µM]	1%	-6
COc1cccc(C2C3=C(CCCC3=O)Nc3[nH]n(-c4ccccc4)c(=O)c32)c1 (stereo not given)	-10%	-18%	-5	2%	-6%	25
C[C@]12CCC(OC(=O)CCC(=O)O)CC1=CCC1C2CC[C@]2(C)C(=O)CCC12 (stereo not given in full)	7%	?	-3	-6%[46.1 µM]	12%[46.1 µM]	-7
COc1ccccc1OCC(=O)NNC(=O)c1ccc(F)c(S(=O)(=O)N2CCOCC2)c1	.	.	.	-10%	-2%	.
CCCCOC(=O)Nc1ccc(C(N)=O)cc1	106%	-2%	37*	9%	5%	76*
O=C(NC1CCCCC1)c1nc2c(nnn2Cc2ccccc2Cl)c(=O)[nH]1	5%	0%[5.75 µM]	1	?	15%	17
NC1=NC[C@H](Cc2ccc(O)cc2)N1CCCCC1CCCCC1	2.1µM*	2.1µM*	-7	.	.	2
CCN(CC)S(=O)(=O)c1cccc(NC(=O)C2SC(=Nc3ccc(C)cc3C)C(C(=O)NCC3CCCO3)=C2N)c1 (stereo not given)	9.3µM*	.	-4	?	1%	-23
CCOC(=O)c1c(-c2ccccc2)csc1NC(=S)NC	10%	16%	-1	4%	0%	-16
Cc1ccc(C)c(OCCC(=O)Nc2cc(S(=O)(=O)N3CCCCC3)ccc2C)c1	.	.	.	0%[46.1 µM]	-22%[46.1 µM]	.
COc1cccc(C(=O)NC(=O)Nc2cc(C)[nH]n2)c1	104%	125%	39*	?	-28%[46.1 µM]	84*
Cc1ccc(SCC(=O)NCCN2C(=O)CSC2=O)cc1C	.	77%	26	28%	?	29
COc1ccc(Cl)cc1NC(=O)NNC(=O)c1ccccn1	-23%	10µM*	24*	.	.	-1
Cc1oc2c(CN3CCOCC3)c(O)ccc2c(=O)c1-c1ccc(Br)cc1	4.1µM*	13µM*	-2	-11%	-27%	0
COc1cc2c3c(n(C)c(=O)c2cc1OC)-c1cc2c(cc1C3=O)OCO2	.	.	.	0.56µM*	?	.
O=C(CSc1nnc(-c2ccc(O)cc2)o1)Nc1cccc(O)c1	27%	?	24*	?	?	64
COc1ccc(-n2cc(CNC3CCN(C)CC3)c(-c3cccc(F)c3)n2)cc1	1.5µM*	55%	7	3.2µM*	11µM*	-2
CCc1ccc(NC(=O)c2sc3ncnc(N(C)C4CCCCC4)c3c2C)cc1	.	.	.	.	3%[46.1 µM]	.
COCc1c(C(=O)OCC(=O)N2c3ccccc3CC2C)oc2ccccc12 (stereo not given)	10%	34%	-2	6%	7%	26
O=C(N/N=C1/CC2CCC1C2)c1cc2ccccc2cc1O (stereo not given)	?	9.3µM*	9	?	-4%[46.1 µM]	-2
CC1CN(C(=O)c2ccncc2)CC(C)O1 (stereo not given)	17%	.	-1	0%	15%	-7

Compound activity deposited in PubChem by National Center for Advancing Translational Sciences (NCATS).
